From PubChem
An excerpt weighted towards active compounds, which were near 2.3% of everything screened.
FUS yeast rescue: qHTS for Suppressors of FUS Proteinopathy: Primary screen using FUS-linked yeast assay | S. cerevisiae FUS-expressing, growth rescue, OD600, 24 h | Potency, µM (doses to about 76.6 µM), most hits filed as activators | 390,000 compounds, 0.24% hits | AID 1347120, 2019; further: nearly all actives have a fitted effect of over 55% in size
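Cultures pregrown in 2.5% raffinose medium are shifted to minimal medium containing 2% galactose to express toxic FUS. Compounds are tested at several concentrations. After 24hr at 30C, growth is quantified at 600 nm absorbance.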
Giardia killer: Small Molecules that selectively kill Giardia lamblia: qHTS; activity change, % at 7.66 µM, hits read low; 340,000 compounds, 0.15% hits; Giardia lamblia trophozoite viability; in the data active means activity change below about -80%; inconclusive means between about -30% and that limit;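 further: parasites exposed to compound for two days anaerobically before the ATP read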
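Anaerobic 48 hrs incubation at 37 deg C of 100 trophozoites/well with test compounds; ATPLite 1-Step luminescence, 15-30 min RT, reports cellular ATP as viability.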
TRPV1 agonist: HTS Assay for Compounds that Act as Agonists of the Vanilloid Receptor 1; activation, % at 8.33 µM; AID 540275, 2011; 320,000 compounds, 0.19% hits; TRPV1-expressing cells, Fluo-8 calcium influx, agonist mode; in the data active means activation above about 80%; inconclusive means between about 30% and that limit
Target sequence (Q8NER1 whole entry, looked up): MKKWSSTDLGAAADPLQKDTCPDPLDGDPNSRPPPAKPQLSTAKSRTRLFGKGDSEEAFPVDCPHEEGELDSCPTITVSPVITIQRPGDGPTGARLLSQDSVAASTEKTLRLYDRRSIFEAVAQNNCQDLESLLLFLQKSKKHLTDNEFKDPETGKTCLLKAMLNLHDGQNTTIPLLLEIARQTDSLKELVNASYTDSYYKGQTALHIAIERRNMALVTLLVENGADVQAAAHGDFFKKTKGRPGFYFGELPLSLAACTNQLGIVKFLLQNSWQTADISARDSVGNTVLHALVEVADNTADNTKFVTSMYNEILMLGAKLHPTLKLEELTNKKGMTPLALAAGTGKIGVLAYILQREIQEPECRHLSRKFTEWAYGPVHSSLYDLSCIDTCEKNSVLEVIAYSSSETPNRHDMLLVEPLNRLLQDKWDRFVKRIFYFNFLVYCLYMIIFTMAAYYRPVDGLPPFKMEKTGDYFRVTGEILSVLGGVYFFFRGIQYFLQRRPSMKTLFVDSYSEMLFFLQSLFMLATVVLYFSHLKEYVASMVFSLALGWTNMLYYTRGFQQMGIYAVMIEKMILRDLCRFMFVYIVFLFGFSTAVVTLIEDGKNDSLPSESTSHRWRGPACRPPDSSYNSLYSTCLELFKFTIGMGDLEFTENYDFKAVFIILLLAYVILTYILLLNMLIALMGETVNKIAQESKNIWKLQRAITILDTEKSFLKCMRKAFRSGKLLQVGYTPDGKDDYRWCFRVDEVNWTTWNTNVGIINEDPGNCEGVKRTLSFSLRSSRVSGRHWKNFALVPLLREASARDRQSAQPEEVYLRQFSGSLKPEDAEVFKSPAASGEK
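Cells expressing TRPV1 were dye-loaded with Fluo-8 and read kinetically: 10 s baseline, 3 min after compound (agonist portion), then 2 min after EC20 capsaicin (allosteric enhancer portion). Calcium-bound dye fluorescence at 480/520 nm.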
ELG1 repair inh: qHTS screen for small molecules that inhibit ELG1-dependent DNA repair in human embryonic kidney (HEK293T) cells expressing luciferase-tagged ELG1; HEK293T ELG1-luciferase reporter, luminescence, 16 h; DNA damage induced by 5-fluorouridine; Potency, µM (highest dose often 46.1 µM), actives largely listed as inhibitors; 330,000 compounds, 2.3% hits; AID 504467, 2011; further: nearly all actives have a fitted effect of over 55% in size
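Luminescence from the luciferase reporter, measured 30 min after ONE-Glo reagent at room temperature, was the read-out. Beforehand, 2,000 cells per well were exposed for 16 hr at 37 °C to 5-fluorouridine together with compound or vehicle.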
TRPV1 PAM: HTS Assay for Compounds that Act as Potentiators of the Vanilloid Receptor 1. TRPV1-expressing cells, Fluo-8 calcium influx, capsaicin EC20 potentiation. potentiation, % at 8.33 µM. 320,000 compounds, 0.02% hits; in the data active means potentiation above about 80%; inconclusive means between about 30% and that limit
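Cells expressing TRPV1 were dye-loaded with Fluo-8 and read kinetically: 10 s baseline, 3 min after compound (agonist portion), then 2 min after EC20 capsaicin (allosteric enhancer portion). Calcium-bound dye fluorescence at 480/520 nm.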
Numbers stand for hits; – = inactive; ? = inconclusive; · = no result shown. Unless noted, the call rests on the fitted dose curve; in most records, active means well fitted curve in the direction sought with a large enough effect; inconclusive means small, poorly fitted or top-dose-only effect, or another doubt; inactive means no such curve, though single readings can be large; an effect the other way counts as inactive or inconclusive.

SMILES	FUS yeast rescue	Giardia killer	TRPV1 agonist	ELG1 repair inh	TRPV1 PAM
O=C(Cn1c(=O)n(CCc2ccccc2)c(=O)c2cccnc21)Nc1ccc(F)cc1	–	·	·	·	·
CCOc1ccc(CCNC(=O)c2cc(-c3ccccc3)c(N3CCOCC3)s2)cc1	–	–	·	·	·
CCCCn1c(=NC(=O)C(C)(C)Oc2ccc(Cl)cc2)c(C(=O)OCC)cc2c(=O)n3ccccc3nc21	–	·	·	·	·
CCOC(=O)[C@H](CCc1ccccc1)N[C@@H](C)C(=O)N1Cc2cc(OC)c(OC)cc2C[C@H]1C(=O)O	–	·	·	·	·
COc1ccc(-c2nnc(-c3ccccc3)o2)cc1OC	–	–	–	?	–
CC(=O)c1c(C)[nH]c(C(=O)OCC(=O)Nc2ccccc2Cl)c1C	–	–	–	8.2µM	–
Cc1ccc(NC(=O)c2nc[nH]c2C(=O)NCCCNC(=O)c2[nH]cnc2C(=O)Nc2ccc(C)cc2)cc1	–	–	·	5.2µM	·
Cn1c(=O)c2c(nc(NC3CCCCC3)n2Cc2ccccc2)n(C)c1=O	–	–	–	?	?
Fc1ccc(-c2cc3ncc4c(n3n2)-c2cc(Cl)ccc2OC4)cc1	–	·	·	·	·
Cc1cc(C)cc(C(O)c2ncc(-c3ccccc3Cl)[nH]2)c1 (configuration not stated)	–	·	·	·	·
O=C(Nc1ccc(F)c(F)c1)c1cc(S(=O)(=O)N2CCN(c3ccccn3)CC2)ccc1F	–	–	–	16.4µM	–
Cc1ccnc(Nc2nc(-c3c(C)nc4sccn34)cs2)c1	–	–	–	26µM	–
CCOC(=O)c1[nH]c2ccccc2c1NC(=O)c1ccc(OC(C)C)cc1	–	·	·	·	·
NC(=O)c1ccsc1NC(=O)COC(=O)c1ccc(Cl)c(N)c1	?	–	–	12µM	–
O=S1(=O)C2CC3C=CC2(O3)C(O)C(Cc2ccccc2)N1Cc1cccc(C(F)(F)F)c1 (configuration not stated)	·	–	·	·	·
O=C1CN(C(=O)COc2ccc(Cl)cc2Cl)C(c2ccccc2)c2cc(F)ccc2N1 (configuration not stated)	32µM	·	·	·	·
COc1ccc(N2C(=O)N3[C@H](c4ccc(Cl)cc4)[C@@H]4C(=O)N(C5CCCCC5)C(=O)[C@@H]4[C@]3(C)C2=O)cc1	28µM	–	–	–	?
CCOC(=O)c1ccc(OCC2c3cc(OC)c(OC)cc3CCN2C(=O)Cc2ccc(F)cc2)cc1 (configuration not stated)	13µM	·	·	·	·
CC1=C(C(=O)Nc2ccccc2)C(c2coc3ccccc3c2=O)C2=C(CCCC2=O)N1 (configuration not stated)	–	–	–	–	–
O=C(Cc1ccccc1)N/N=C/c1ccc([N+](=O)[O-])s1	–	-90.9	–	–	–
COc1ccc(CCN2C(=O)C(Oc3ccccc3C)C2c2ccc3c(c2)OCO3)cc1 (configuration not stated)	·	–	?	16.4µM	–
CCc1ccc2occ(CC(=O)Nc3nnc(C)s3)c2c1	–	·	·	·	·
CCOC(=O)N1CCN(C(=O)c2cnn3c(C(F)(F)F)cc(-c4cccs4)nc23)CC1	–	–	–	6.5µM	–
Cc1ccc(C(=O)OCC(=O)Nc2ccccc2)cc1NC(=O)c1ccco1	–	–	–	?	–
CCOc1ccc(NC(=O)Cn2c(=O)n(-c3cccc(OC)c3)c(=O)c3c4c(sc32)CCCC4)cc1	–	·	·	·	·
SMILES	FUS yeast rescue	Giardia killer	TRPV1 agonist	ELG1 repair inh	TRPV1 PAM
O=C(CC12CC3CC(CC(C3)C1)C2)N/N=C/c1ccc([N+](=O)[O-])o1	–	-94	–	?	–
Cc1ccc(C(=O)N/C(=C/c2ccccc2)C(=O)NCc2ccncc2)cc1	–	–	–	?	–
CC1CCC(NC(=O)c2cccc(S(=O)(=O)N3CCN(C)CC3)c2)CC1 (configuration not stated)	–	–	–	?	–
CC(=O)Nc1ccc(NC(=O)COc2ccc(-c3ccc(C#N)cc3)cc2)cc1	·	–	–	–	–
COc1cc2nc(C3CCC3)nc(N3CCN(c4ccccn4)CC3)c2cc1OC	–	–	?	10µM	–
Cn1c(-c2c(N)n(C3CCCC3)c3nc4ccccc4nc23)nc2ccccc21	?	–	–	?	–
Cc1cccc(N2CCN(C(=O)C3CCC(CNS(=O)(=O)c4cccs4)CC3)CC2)c1C (configuration not stated)	–	–	–	9.2µM	–
COc1ccc(N(C(=O)CCl)C(C(=O)NC2CCCCC2)c2cccnc2)cc1 (configuration not stated)	·	–	–	21µM	–
